Reference: PubChem BioAssay
Activity calls are given as the source filed them. Unless noted, no rule for the calls is given here.

Columns and labels:
[1] = compound effects on lung adenocarcinoma cell viability – A549, calcein-AM fluorescence, 48 h, basal, profiling panel (AID 1162); conditions: higher = more signal; also: test concentration not given here
[2] = compound effects on differentiated 3T3-L1 adipocyte viability – cell-based, 3T3-L1 adipocytes, calcein-AM fluorescence, 48 h, basal, profiling panel (AID 1163); conditions: 3T3-L1 adipocytes viability, higher = more signal; also: test concentration not given here
[3] = compound effects on hepatocellular carcinoma cell viability – HepG2, calcein-AM fluorescence, 48 h, basal, profiling panel (AID 1164); conditions: higher = more signal; also: test concentration not given here
[4] = compound effects on multiple myeloma cell viability – MM1S, calcein-AM fluorescence, 48 h, basal, profiling panel (AID 1165); conditions: higher = more signal; also: test concentration not given here
[5] = calcein-AM signal in unstimulated myeloma cells – cell-based, calcein-AM fluorescence, 48 h, PK04 Diversity Set, profiling panel (AID 1166); conditions: RPMI8226 myeloma viability, higher = more signal;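 also: cells grown under basal conditions without added stimulus; test concentration not given here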
[6] = JC-1 mitochondrial signal, unstimulated HepG2 cells – cell-based, JC-1 fluorescence, 24 h, 100 nL compound, profiling panel (AID 1167); conditions: HepG2 mitochondrial potential, higher = more signal; also: test concentration not given here
[7] = JC-1 mitochondrial signal, unstimulated adipocytes – cell-based, JC-1 fluorescence, 3T3-L1 adipocytes, 24 h, 100 nL compound, profiling panel (AID 1168); conditions: JC-1 mitochondrial fluorescence, higher = more signal, called active from +8 up or from −8 down; also: test concentration not given here
[8] = JC-1 mitochondrial signal, unstimulated myeloma cells – cell-based, JC-1 fluorescence, RPMI8226, 24 h, 100 nL compound, profiling panel (AID 1169); conditions: JC-1 mitochondrial potential fluorescence, higher = more signal; also: test concentration not given here
[9] = JC-1 mitochondrial signal, unstimulated MM1S myeloma – cell-based, JC-1 fluorescence, 24 h, 100 nL compound, profiling panel (AID 1170); conditions: MM1S mitochondrial potential, higher = more signal; also: test concentration not given here
[10] = resazurin metabolic signal in A549 cells – cell-based, resazurin fluorescence, 24 h, PK04 Diversity Set, profiling panel (AID 1171); conditions: A549 viability, higher = more signal, called active from +8 up or from −8 down; also: test concentration not given here
[11] = resazurin metabolic signal in HepG2 cells – cell-based, resazurin fluorescence, 24 h, PK04 Diversity Set, profiling panel (AID 1172); conditions: HepG2 viability, higher = more signal; also: test concentration not given here
[12] = budding yeast growth changes without added modifier – OD600, strain BY4716, 24 h, basal condition, primary screen (AID 1173); conditions: S. cerevisiae BY4716 growth, OD600, 24 h; higher = more signal, called active from +8 up or from −8 down
[13] = viability profiling in MM1S myeloma cells – cell-based, resazurin fluorescence, basal, 24 h, PK04 Diversity Set, profiling panel (AID 1174); conditions: higher = more signal, called active from +8 up or from −8 down; also: test concentration not given here
[14] = biological target: Dihydroorotate dehydrogenase (quinone), mitochondrial (Plasmodium falciparum (isolate 3D7)) (UniProt Q08210); assay: inhibition of P. falciparum DHODH – biochemical, C-terminal His tag, absorbance 600 nm, primary screen (AID 1175); conditions: PfDHODH enzyme, DCIP absorbance 600 nm; higher = more signal, called active from +8 up or from −8 down;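 also: recombinant parasite enzyme with a five histidine tag at its C terminus; test concentration not given here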
Chain of Dihydroorotate dehydrogenase (quinone), mitochondrial (Plasmodium falciparum (isolate 3D7)) (Q08210 whole entry, looked up): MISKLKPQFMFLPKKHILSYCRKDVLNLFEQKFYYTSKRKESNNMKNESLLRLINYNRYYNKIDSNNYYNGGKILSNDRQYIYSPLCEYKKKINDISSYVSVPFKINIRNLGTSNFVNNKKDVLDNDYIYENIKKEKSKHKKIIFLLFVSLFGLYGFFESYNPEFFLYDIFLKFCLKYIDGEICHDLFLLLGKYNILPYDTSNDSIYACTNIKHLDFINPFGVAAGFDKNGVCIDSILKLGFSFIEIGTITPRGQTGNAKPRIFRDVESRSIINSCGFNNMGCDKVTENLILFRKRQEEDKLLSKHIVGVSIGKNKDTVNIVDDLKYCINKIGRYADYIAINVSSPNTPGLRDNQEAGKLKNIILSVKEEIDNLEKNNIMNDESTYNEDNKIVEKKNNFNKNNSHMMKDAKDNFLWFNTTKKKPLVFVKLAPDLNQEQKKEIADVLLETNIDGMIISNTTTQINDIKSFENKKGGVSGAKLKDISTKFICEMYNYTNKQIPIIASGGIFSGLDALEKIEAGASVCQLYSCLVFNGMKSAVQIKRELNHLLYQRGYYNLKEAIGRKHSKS

[15] = inhibition of PAO1 biofilm formation – strain PAO1, LB-PBS medium, absorbance 600 nm, primary screen (AID 1176); also: test concentration not given here; conditions: P. aeruginosa PAO1 growth/biofilm, A600, 12 h; higher = more signal
[16] = growth modulation of vineyard yeast isolate – strain RM11-1a, OD600, basal, 24 h, primary screen (AID 1177);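 also: cultures grown under basal conditions with no added stressor; test concentration not given here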; conditions: S. cerevisiae RM11-1a growth, OD600, 24 h; higher = more signal, called active from +8 up or from −8 down
[17] = growth of efflux-deficient E. coli DRC39 – strain DRC39, OD650, 24 h, E. coli filamentation inducers, primary screen (AID 1178);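 also: growth measured as culture turbidity by optical density at 650 nm; test concentration not given here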; conditions: E. coli DRC39 acrAB, higher = more signal, called active from +8 up or from −8 down
[18] = growth of efflux-deficient E. coli DRC39 – strain DRC39, OD650, 48 h, E. coli filamentation inducers, primary screen (AID 1179);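 also: screen aims at cell division blockers that make cells filament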; conditions: E. coli DRC39 delta-acrAB growth, higher = more signal, called active from +8 up or from −8 down
[19] = viability profiling in RPMI8226 myeloma cells – cell-based, resazurin fluorescence, basal, 24 h, PK04 Diversity Set, profiling panel (AID 1180); conditions: higher = more signal;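 also: RPMI8826 multiple myeloma cell line at 5000 cells per well; test concentration not given here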
[20] = biological target: E3 ubiquitin-protein ligase XIAP (Homo sapiens) (UniProt P98170); assay: small molecules binding XIAP protein – biophysical, small-molecule microarray, fluorescence 635 nm, primary screen (AID 1181); conditions: higher = more signal;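 also: score merges 667 nm emission and signal to noise over triplicate slides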
Chain of E3 ubiquitin-protein ligase XIAP (Homo sapiens) (P98170 whole entry, looked up): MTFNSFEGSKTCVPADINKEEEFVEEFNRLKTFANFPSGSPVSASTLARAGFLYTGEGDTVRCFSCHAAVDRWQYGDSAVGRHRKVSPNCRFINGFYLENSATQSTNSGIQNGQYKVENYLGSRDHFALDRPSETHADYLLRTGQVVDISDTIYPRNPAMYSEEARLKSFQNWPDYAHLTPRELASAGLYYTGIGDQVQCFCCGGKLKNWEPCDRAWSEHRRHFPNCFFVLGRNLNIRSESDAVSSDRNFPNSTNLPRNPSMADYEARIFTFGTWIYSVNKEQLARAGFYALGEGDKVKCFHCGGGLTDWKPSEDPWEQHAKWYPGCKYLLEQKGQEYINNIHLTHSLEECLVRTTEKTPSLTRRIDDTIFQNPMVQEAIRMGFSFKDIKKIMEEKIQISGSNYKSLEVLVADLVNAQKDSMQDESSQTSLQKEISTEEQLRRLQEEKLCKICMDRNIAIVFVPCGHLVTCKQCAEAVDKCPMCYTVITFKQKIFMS

Compound | z-score [1] | z-score [2] | z-score [3] | z-score [4] | z-score [5] | z-score [6] | z-score [7] | z-score [8] | z-score [9] | z-score [10] | z-score [11] | z-score [12] | z-score [13] | composite z-score [14] | z-score [15] | z-score [16] | z-score [17] | z-score [18] | z-score [19] | composite z-score [20]
Cc1cc2c(nc1C)CCCCN2CC(C)ON=C1[C@H]2CCn3c(=O)n(-c4ccccc4)c(=O)n3[C@H]2[C@H](O)[C@@H]2O[C@H]12 (stereo not given in full) | -0.333 | -0.0663 | 0.305 | -0.767 | -1.21 | -0.439 | -0.521 (inactive) | 0.407 | -0.974 | -1.53 (inactive) | -1.22 | -0.683 (inactive) | -3.13 (inactive) | -0.498 (inactive) | -0.525 (inactive) | 0.722 (inactive) | 0.588 (inactive) | 1.2 (inactive) | -0.459 | -0.327
CON=C(C)CCC(=O)OC[C@H]1O[C@H](c2ccccc2)C=C[C@@H]1Oc1ccc(OC)cc1 | -0.208 | -0.119 | -0.646 | -1.32 | -0.0394 | -1.05 | 0.0208 (inactive) | 0.00696 | -0.0885 | 0.525 (inactive) | 0.0444 | 0.831 (inactive) | 0.289 (inactive) | -0.0389 (inactive) | 0.0981 (inactive) | 1.44 (inactive) | 0.732 (inactive) | -1.76 (inactive) | 0.268 | 0.0619
CO[C@@H]1C=CCC(=O)N2CCC[C@H]2C(=O)OC[C@@H](C)C(=O)OC[C@H]1C | 0.623 | 0.244 | 1.17 | 0.138 | -0.267 | 0.848 | 0.00578 (inactive) | -0.257 | 0.269 | 0.585 (inactive) | 1.12 | -0.62 (inactive) | 0.866 (inactive) | 0.321 (inactive) | 0.659 (inactive) | -0.841 (inactive) | 0.947 (inactive) | 0.977 (inactive) | 0.218 | 0.104
CC(C)=CCCC(C)=CCON=C1C[C@@H](O)[C@@H](O)[C@@H]2[C@@H]3C(=O)N(Cc4ccccc4)C(=O)[C@@H]3CC[C@@H]12 | 0.123 | -0.827 | -1.45 | 0.732 | 0.107 | 0.786 | 0.199 (inactive) | -0.11 | -0.689 | 0.708 (inactive) | 1.42 | -0.404 (inactive) | 0.772 (inactive) | 0.317 (inactive) | -0.143 (inactive) | 0.581 (inactive) | 0.593 (inactive) | 1.01 (inactive) | 0.97 | -0.121
C#CCCCON=C1C[C@@H](O)[C@@H](O)[C@@H]2[C@@H]3C(=O)N(C(C)(C)C)C(=O)[C@@H]3CC[C@H]12 | 0.053 | -0.304 | 0.673 | 0.505 | -0.413 | -0.161 | -0.505 (inactive) | 0.386 | -0.708 | -0.496 (inactive) | -0.375 | 0.522 (inactive) | -0.0486 (inactive) | -0.396 (inactive) | -0.143 (inactive) | -0.311 (inactive) | 0.329 (inactive) | 0.221 (inactive) | -0.0553 | -0.0849
C[C@H]1CC[C@H]2C(=O)O[C@H](COc3ccc(C(C)(C)C)cc3)CN2[C@@H]1c1ccc(Br)cc1 | 0.354 | 0.356 | 0.573 | 0.0772 | -2.09 | -0.568 | -0.372 (inactive) | -0.841 | 1.33 | 0.636 (inactive) | -0.158 | -0.407 (inactive) | 0.422 (inactive) | 0.159 (inactive) | -0.409 (inactive) | -0.0809 (inactive) | -1.42 (inactive) | -1.37 (inactive) | 0.432 | -0.19
CCOC(=O)[C@H](Cc1ccccc1)NC(=O)CCC1CC(OC(=O)NCCc2ccc(F)cc2)CC2(CCCC(COC(=O)NCCc3ccccc3OC)O2)O1 (stereo not given in full) | -0.793 | -0.702 | 0.492 | -2.99 | -1.42 | 0.723 | 0.3 (inactive) | 0.165 | -1.02 | -0.301 (inactive) | -0.0425 | 0.456 (inactive) | -0.288 (inactive) | -0.732 (inactive) | 0.626 (inactive) | 0.476 (inactive) | -0.0222 (inactive) | -1.19 (inactive) | 0.0228 | -0.0796
Cc1ccc(S(=O)(=O)n2c3ccccc3c3nnc(C(=O)c4ccccc4)nc32)cc1 | 1.8 | 0.294 | -0.284 | -0.377 | 0.271 | -2.96 | 0.839 (inactive) | -0.248 | -0.956 | -0.721 (inactive) | -0.148 | -0.586 (inactive) | -0.508 (inactive) | -1.1 (inactive) | 0.523 (inactive) | 0.151 (inactive) | 1.04 (inactive) | 0.0979 (inactive) | -0.222 | -0.256
